Results on 27 molecules are retold here after PubChem BioAssay (NCI).

Molecules are shown by their SMILES. About 83,000 compounds went through this panel and 20% of them were active in at least one assay; those are over-represented in the sample as a whole.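 Values shown are percent growth following 48 h exposure of cells in 96-well plates to a single concentration of compound; below 10 was considered active.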 Calls of active or inactive are those of the source.

This test has as its system HL-60(TB) leukemia. The test is described as follows: NCI-60 one-dose screen, 48 h (100 = growth as untreated, 0 = no growth, -100 = all killed). The note with it: 10 µM unless noted.
Regarding `CC(=O)OCCC/C(=C/c1cc2ccccc2c2ccccc12)[N+](=O)[O-]`, the growth is -52.1% (active).
`CC(=O)N1CCN(CCNC(=O)n2cc(-c3ccncc3)c(-c3cc(O)cc(Cl)c3)n2)CC1`: the growth is 59.9% (inactive).
In the case of `Cc1cc(Cl)c2c(N(C)C)cccc2n1` it was 97.3% (inactive); in that of `CC(C)(O)CCl`, 120% (inactive).
The figure for `CCOC(=O)C1(CC(C)C)CCOC1=O` (configuration not stated) is 96.9% (inactive); for `COC(=O)Nc1nc2ccc(C(=O)c3cccc(I)c3)cc2[nH]1` it is -41.7% (active); for `Fc1ccc(-c2cnc3nonc3n2)c(F)c1` it is 7.84% (active).
The figure for `COc1cccc(/C=C2\C=C(c3ccccc3)N(Cc3ccccc3)C2=O)c1` is 90.7% (inactive).
`COc1cc2nc(Nc3ccc(F)cc3)nc(N)c2cc1OC`: the growth was 79.4% (inactive).
In the case of `Nc1ccc(Oc2ccccc2)c(Cl)c1` it was 119% (inactive); in that of `CCNCc1ccc(O)c2ncccc12`, 13.1% (inactive); in that of `Nc1c(Br)cc2c(c1Br)Cc1cc(Cl)ccc1-2`, 100% (inactive).
Take `COc1cc2c(cc1OCCCCCn1c(-c3ccc(OCc4ccccc4)cc3)nc3cc(N4CCOCC4)ccc31)N=C[C@@H]1CCCN1C2=O`: the growth is 12.7% (inactive).
In the case of `O=c1cc(C2NNC(=S)N2)c2ccc3ccccc3c2o1` (configuration not stated) it was 102% (inactive); in that of `CCNC(=O)N1CCc2c(Br)c3c(c(OC)c2C1Cc1ccc(OC)cc1)OCO3` (configuration not stated), 7.48% (active).
The figure for `Nc1nccc2c1ccn2-c1cccc(NC(=O)c2ccc(N3CCOCC3)c(C(F)(F)F)c2)c1` is -3.75% (active); for `CCOC(=O)C/C(C)=N\O` it is 94.5% (inactive).
The figure for `CCOC(=O)Cn1nnc(-c2ccc(OCc3ccccc3F)cc2)n1` is 102% (inactive).
Take `O=C(NC(Cc1nnc2n(Cc3ccccc3)c(=O)c3c4c(sc3n12)CCCC4)c1ccc(Cl)cc1)c1ccccc1` (configuration not stated): the growth is 78.5% (inactive).
For `CCCCCCCCCCCCCCCC1=NCCN1`, the growth is -15.6% (active).
As to `COc1ccc2c(c1)-c1c(c3cc(OC)ccc3n(CCN(C)C)c1=O)C2=O`, the growth is 18% (inactive).
The figure for `CS(=O)(=O)N(c1cc(-c2ccc3ncnc(Nc4ccc(F)c(Cl)c4)c3c2)cnc1Cl)S(C)(=O)=O` is 20.4% (inactive); for `C=C(C)[C@@H]1CC[C@]2(C(=O)N3CCCNCC3)CC[C@]3(C)[C@H](CC[C@@H]4[C@@]5(C)CCC(=O)C(C)(C)[C@@H]5CC[C@]43C)[C@@H]12` it is 67.4% (inactive).
The figure for `CC(=O)c1c(C)[nH]c(-c2nc3ccc(N4CCN(C)CC4)cc3[nH]2)c1-c1ccc(OCC2CCOCC2)cc1` is -12.9% (active).
In the case of `O=C(Nc1ccc(Cl)cc1F)c1cc(I)ccc1O` it was 19.9% (inactive); in that of `CCCCCCCCCCCCCCCCCC1=NC(C)(C)CN1C(C)(C)CO`, -66.9% (active).
As to `Oc1c(I)cc(I)cc1CNCCN(Cc1ccccn1)Cc1ccccn1`, the growth is -31.5% (active).
